From PubChem BioAssay (NCI)
The panel holds about 83,000 compounds, 20% with a hit somewhere; the sample as a whole holds those more often.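 Cell lines were cultured in 96-well plates, exposed to a single compound concentration, and assessed for percent growth 48 hours later.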 The source made the active and inactive calls. The calls were made as follows: active = growth percent below 10; inactive = the rest.

Tests used:
Test in all cases: NCI-60 one-dose screen, 48 h (100 = growth as untreated, 0 = no growth, -100 = all killed)
Conditions in all cases: 10 µM unless noted
[1] = test system: SK-MEL-2 melanoma
[2] = test system: EKVX NSCLC
[3] = test system: SN12C renal
[4] = test system: UO-31 renal
[5] = test system: TK-10 renal
[6] = test system: ACHN renal
[7] = test system: CAKI-1 renal
[8] = test system: A498 renal
[9] = test system: CCRF-CEM leukemia
[10] = test system: MOLT-4 leukemia

Measured: growth

CCOc1nc(-c2ccccc2)cc2c(O)c(C(=O)NN)[nH]c(=O)c12
inactive: [1] 83.7% | [2] 108% | [3] 109% | [4] 88.6% | [5] 120% | [6] 107% | [7] 109% | [8] 115% | [9] 103% | [10] 113%

OCCOCCN(Cc1ccccn1)Cc1cc(I)cc(I)c1O
inactive: [1] 87.1% | [2] 87.7% | [3] 89.8% | [4] 42.9% | [5] 58.9% | [6] 41.2% | [7] 23.7% | [8] 89.9% | [9] 81.9% | [10] 86.2%

COc1cc(-c2cc(-c3ccc(N(C)C)cc3)nc(N3CCC(O)CC3)c2C#N)cc(OC)c1OC
inactive: [2] 21.7% | [3] 26.4% | [5] 14.9% | [6] 15.1% | [8] 26.3% | [9] 26.6%
active: [1] -54.2% | [4] -45.1% | [7] -22.6% | [10] 2.62%

CC1(C)CC[C@]2(C(=O)O)CC[C@]3(C)C(=CC[C@@H]4[C@@]5(C)C/C(=C/O)C(=O)C(C)(C)[C@@H]5CC[C@]43C)[C@@H]2C1
active: [10] 7.85%
inactive: [1] 104% | [2] 88.6% | [3] 65.7% | [4] 57.7% | [5] 58.1% | [6] 20% | [7] 48.6% | [8] 85.6% | [9] 16.3%

COc1ccc(-c2cc(-c3ccc(Cl)cc3)c(C#N)c(=O)n2CCCCC(=O)Nc2ccccc2N)cc1
inactive: [1] 79.7% | [2] 47.3% | [3] 42.3% | [4] 33.4% | [5] 102% | [6] 51.6% | [8] 20.9% | [9] 42.5% | [10] 47.8%
active: [7] 1.45%

C/C(=N/O)c1ccc(F)cc1
active: [1] 7.9% | [6] -10.4%
inactive: [2] 105% | [3] 81.4% | [4] 80.8% | [5] 92.8% | [7] 61% | [8] 111% | [9] 87.2% | [10] 77.7%

CCN(CC)CCNC(=O)c1cn2ncnc(Oc3ccc(NC(=O)Nc4ccc(Cl)c(C(F)(F)F)c4)c(F)c3)c2c1C
active: [1] -36.9% | [4] -53% | [6] -44.5% | [9] 4.8% | [10] -20.8%
inactive: [2] 24.5% | [3] 62.5% | [5] 27.8% | [7] 39.6% | [8] 21.1%

CN(C)c1ccc(/C=C/C(=O)c2ccc(-n3cc(CN4CCN(c5cc6c(cc5F)c(=O)c(C(=O)O)cn6C5CC5)CC4)nn3)cc2)cc1
active: [3] 8.77%
inactive: [1] 89% | [2] 87.6% | [4] 62.8% | [5] 85.1% | [6] 88.5% | [7] 36.9% | [8] 61.1% | [9] 20% | [10] 31.8%

Cc1ccc(C2=Nc3c(N)ncnc3NC(c3ccc4c(c3)OCO4)C2)cc1 (stereo not given)
inactive: [1] 61.8% | [2] 83.2% | [3] 96.8% | [4] 60.9% | [5] 84.5% | [6] 74.3% | [7] 56.6% | [8] 55.4% | [10] 49.3%
active: [9] -39.4%

O=C(Nn1c2c(sc1=NCc1ccccc1)C(=O)c1ccccc1C2=O)c1cc2ccc1CCc1ccc(cc1)CC2
inactive: [1] 77.3% | [2] 88.4% | [3] 61.8% | [4] 38.2% | [5] 124% | [6] 42% | [7] 43.4% | [8] 86.7% | [9] 40.8% | [10] 21%

COc1cccc(NC(=O)Cn2cc(CN3CCN(c4ccnc5cc(Cl)ccc45)CC3)nn2)c1
active: [9] -45.1%
inactive: [1] 106% | [2] 76.7% | [3] 92.1% | [4] 62% | [5] 104% | [6] 85% | [7] 78% | [8] 104% | [10] 50%

O=C(NCCCN1CCOCC1)c1cccc(N2C(=O)/C(=C/c3ccc(F)cc3)SC2=S)c1
inactive: [1] 109% | [2] 88.5% | [3] 93.6% | [4] 70.7% | [5] 100% | [6] 87.2% | [7] 81.2% | [8] 51.6% | [9] 108% | [10] 111%

CCCc1cc(NC)nc(S(=O)(=O)CC)n1
inactive: [1] 115% | [2] 104% | [3] 99.1% | [4] 91.8% | [5] 110% | [6] 107% | [7] 98.1% | [8] 113% | [9] 107% | [10] 107%

CN[C@]12CC3(C=CC(=O)C=C3)O[C@@]1(Cc1ccc(OC)cc1)N(C)C(=O)N2
inactive: [1] 70.7% | [2] 96% | [4] 48.7% | [5] 24.1% | [7] 16% | [8] 97% | [10] 28%
active: [3] 4.44% | [6] -86.3% | [9] 6.3%

CCCCCOc1ccc(C(=O)/C(Br)=C/C(=O)O)cc1
inactive: [1] 95.2% | [2] 103% | [3] 102% | [4] 98.6% | [5] 125% | [6] 94.3% | [7] 81.1% | [8] 86.2% | [9] 80.5% | [10] 65.4%

C#Cc1ccc(NC(=O)c2ccc(/C=C/C(=O)c3nccn3C)cc2)cc1
active: [1] -30.4% | [2] -75.4% | [3] -37.5% | [4] -98.8% | [5] -2.59% | [6] -72.1% | [7] -81.6% | [8] -70.3% | [9] -9.16% | [10] -10%

CNc1nc(S(=O)c2ccc(C#N)cc2)nc2ccccc12 (stereo not given)
inactive: [1] 105% | [2] 82.2% | [3] 68.9% | [4] 60.2% | [5] 109% | [6] 41.8% | [7] 39.9% | [8] 86% | [9] 32.2% | [10] 68.6%

Cc1ccc(NC(=S)NNC(=S)NNc2ccccc2)cc1C
inactive: [1] 91.2% | [2] 108% | [3] 101% | [4] 77.2% | [5] 104% | [6] 99.1% | [7] 95% | [8] 93.7% | [9] 44.4% | [10] 45%

COC(=O)c1cc(-c2ccc(S(C)(=O)=O)cc2)[nH]c1N/N=C/c1c(Cl)cccc1Cl
inactive: [2] 42.2% | [3] 39.4% | [4] 22.5% | [5] 19.2% | [6] 53.7% | [7] 30.3%
active: [1] -18.8% | [8] -22.5% | [9] 1.59% | [10] 6.05%

Cc1ccc(/C=C2\CN(C(=O)OC(C)(C)C)C/C(=C\c3ccc(C)cc3)C2=O)cc1
active: [9] 3.02%
inactive: [1] 83.8% | [2] 84.3% | [3] 60.7% | [4] 66.9% | [5] 87% | [6] 20.3% | [7] 61% | [8] 67.6% | [10] 34.7%

CC(C)(C)[Si](C)(C)O[C@H]1C(=O)C=CN2CC=C[C@@H]12
inactive: [1] 112% [100 µM] | [2] 91.2% [100 µM] | [3] 97.4% [100 µM] | [4] 80.3% [100 µM] | [5] 108% [100 µM] | [6] 101% [100 µM] | [7] 104% [100 µM] | [8] 97.9% [100 µM] | [9] 106% [100 µM] | [10] 118% [100 µM]

COc1cc2c(c(OC)c1OC)C(=O)CC(c1cccc(NC(=O)c3ccc(Br)cc3)c1)O2 (stereo not given)
active: [1] 8.79% | [9] 2.95% | [10] -11.5%
inactive: [2] 74.3% | [3] 61.5% | [4] 34.9% | [5] 61.7% | [6] 52.4% | [7] 46.2% | [8] 36.2%

CCN(CC)CCOc1ccc(-c2c(-c3ccccc3)c(=O)oc3ccccc23)cc1
inactive: [1] 82.5% | [2] 94.6% | [3] 80.3% | [4] 61.5% | [5] 95.9% | [6] 100% | [7] 97.5% | [8] 72% | [9] 95.7% | [10] 80.7%

O=C(NCc1ccccc1)Nc1ccccc1CNc1nc(Nc2ccc(OCCN3CCCC3)cc2)ncc1Cl
inactive: [1] 108% | [2] 99.2% | [3] 101% | [4] 71.7% | [5] 110% | [6] 92.3% | [7] 106% | [8] 77.2% | [9] 20% | [10] 74.1%

O=C(N/N=C/c1ccc(F)cc1)c1ccc(C(F)(F)F)nc1Nc1cccc(C(F)(F)F)c1
active: [1] -29.1% | [2] 4.22% | [3] -12.1% | [4] -18.4% | [5] 3.93% | [6] -3.72% | [7] -7.66% | [8] -1.26% | [9] 0.801% | [10] -20.3%
